Measurements as given in PubChem BioAssay AID1159580 (chemical genetic matrix, 2015).
“And” between values parts separate entries of the source, which are not always exact repeats. Identical values can stand only once. About 2,000 (36%) of roughly 5,500 compounds were called active. Another 18% or so got no clear call; they are omitted. Rule as the data show it: active = normalized growth mostly below about 0.91 (no sharp cut-off); inconclusive = no clear call, values can overlap the other calls; inactive = mostly above about 0.92. The list shows a part of the results.

Assay: chemical genetic growth profiling, strain panel (AID 1159580);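 also: tested at 20 µM; growth read once vehicle control cultures reached saturation at 30 °C; 1 = growth at the plate median or of vehicle wells; lower values mean less growth of the strain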
Conditions: S. cerevisiae deletion strains, growth OD

Measured: normalized growth

NNC(=O)c1ccncc1
inactive: locus YAL013W, strain DEP1, active compounds read low 1.01 | locus YAL021C, strain ccr4, active compounds read low 1.01 | locus YAL026C, strain drs2, active compounds read low 0.991 | locus YAL030W, strain snc1, active compounds read low 1.03 | locus YBL061C, strain skt5, active compounds read low 1.01 | locus YBR009C, strain hhf1, active compounds read low 0.986 | locus YBR021W, strain FUR4, active compounds read low 1.01 | locus YBR023C, strain chs3, active compounds read low 1.01 | locus YBR171W, strain sec66, active compounds read low 1.02 | locus YBR229C, strain ROT2, active compounds read low 1.01 | locus YBR231C, strain swc5, active compounds read low 1.03 | locus YBR279W, strain paf1, active compounds read low 1.01 | locus YCL011C, strain gbp2, active compounds read low 0.984 | locus YCL016C, strain dcc1, active compounds read low 0.981 | locus YCL029C, strain bik1, active compounds read low 1 | locus YCL061C, strain MRC1, active compounds read low 1.02 | locus YCL069W, strain vba3, active compounds read low 1.02 | locus YCR088W, strain abp1, active compounds read low 1.02 | locus YDL005C, strain med2, active compounds read low 1.01 | locus YDL035C, strain GPR1, active compounds read low 1.01 | locus YDL040C, strain nat1, active compounds read low 1 | locus YDL074C, strain BRE1, active compounds read low 1.03 | locus YDL101C, strain DUN1, active compounds read low 1.01 | locus YDL185W, strain tfp1, active compounds read low 0.991 | locus YDL192W, strain arf1, active compounds read low 0.995 | locus YDR001C, strain nth1, active compounds read low 1.02 | locus YDR069C, strain doa4, active compounds read low 1.02 | locus YDR101C, strain arx1, active compounds read low 0.997 | locus YDR137W, strain rgp1, active compounds read low 0.989 | locus YDR159W, strain sac3, active compounds read low 0.943 | locus YDR162C, strain NBP2, active compounds read low 1.02 | locus YDR195W, strain ref2 1 | locus YDR297W, strain sur2, active compounds read low 1.01 | locus YDR318W, strain mcm21, active compounds read low 0.993 | locus YDR334W, strain swr1, active compounds read low 1.01 | locus YDR335W, strain msn5, active compounds read low 1.01 | locus YDR388W, active compounds read low 0.992 | locus YDR392W, strain spt3, active compounds read low 0.941 | locus YDR502C, strain sam2, active compounds read low 0.993 | locus YEL003W, strain gim4, active compounds read low 1.04 | locus YEL037C, strain rad23, active compounds read low 1.02 | locus YEL061C, strain CIN8 (second series), active compounds read low 1.01 | locus YEL061C, strain CIN8, active compounds read low 1.01 | locus YER015W, strain faa2, active compounds read low 1.01 | locus YER016W, strain bim1, active compounds read low 1 | locus YER110C, active compounds read low 0.988 | locus YER111C, strain swi4, active compounds read low 1.01 | locus YER155C, strain BEM2 (second series), active compounds read low 1.03 | locus YER155C, strain BEM2, active compounds read low 1.01 | locus YER167W, strain BCK2, active compounds read low 1 | locus YFR010W, strain ubp6, active compounds read low 1.02 | locus YGL078C, strain dbp3, active compounds read low 0.992 | locus YGL086W, strain mad1, active compounds read low 1.01 | locus YGL167C, strain pmr1, active compounds read low 1 | locus YGL173C, strain kem1, active compounds read low 1.05 | locus YGL227W, strain vid30, active compounds read low 1.02 | locus YGL240W, strain doc1, active compounds read low 1.02 | locus YGL248W, strain PDE1, active compounds read low 1.01 | locus YGL253W, strain hxk2, active compounds read low 1.01 | locus YGR135W, strain pre9, active compounds read low 0.971 | locus YGR252W, strain gcn5, active compounds read low 0.943 | locus YHR013C, strain ard1, active compounds read low 0.962 | locus YHR027C, strain rpn1, active compounds read low 1.02 | locus YHR030C, strain SLT2, active compounds read low 1 | locus YHR079C, strain IRE1 (second series), active compounds read low 0.998 | locus YHR079C, strain IRE1, active compounds read low 1.01 | locus YHR094C, strain hxt1, active compounds read low 0.989 | locus YHR129C, strain ARP1, active compounds read low 1.01 | locus YHR142W, strain chs7, active compounds read low 1.01 | locus YHR200W, strain rpn10, active compounds read low 1 | locus YIL066C, strain RNR3, active compounds read low 1.02 | locus YIL073C, strain SPO22, active compounds read low 1.01 | locus YIL125W, strain kgd1, active compounds read low 1.01 | locus YIR030C, strain dcg1, active compounds read low 1 | locus YJL092W, strain hpr5, active compounds read low 1.01 | locus YJL095W, strain BCK1 (second series), active compounds read low 1.01 | locus YJL095W, strain BCK1, active compounds read low 1.02 and 0.991 | locus YJL115W, strain asf1, active compounds read low 1.01 | locus YJL129C, strain trk1, active compounds read low 1.02 | locus YJL134W, strain LCB3, active compounds read low 1.01 | locus YJL154C, strain vps35, active compounds read low 1.01 | locus YJL164C, strain tpk1, active compounds read low 0.991 | locus YJL166W, strain qcr8, active compounds read low 1.03 | locus YJL168C, strain set2, active compounds read low 0.992 | locus YJL187C, strain SWE1 (second series), active compounds read low 1.01 | locus YJR043C, strain POL32, active compounds read low 1.01 | locus YJR066W, strain TOR1, active compounds read low 0.932
